Inconclusive results are not listed. Activity calls are given as the source filed them. How the source made its calls: active means hit-call score of the fitted dose curve at least 0.9, where 1 is the maximum; inconclusive means response in the unintended direction; inactive means score below 0.9.

The target in this assay is sheep Cyclooxygenase-1 (Cox1), PTGS1 (gene 443551) (UniProt P05979). Nature of the assay: NVS_ENZ_oCOX1: NovaScreen (NVS) Enzymatic Assay for sheep Cyclooxygenase-1 (Cox1) (AID 2283239).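 Further: actives reduce cyclooxygenase activity so potencies are for inhibitors.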 Here is the method: NVS_ENZ_oCOX1 is a biochemical, single-readout assay that uses extracted gene-proteins from Ovine seminal vesicles in a tissue-based cell-free assay. Measurements were taken 0.66 hour after chemical dosing in a 96-well plate.NVS_ENZ_oCOX1 is one of one assay component(s) measured or calculated from the NVS_ENZ_oCOX1 assay. It is designed to make measurements of enzyme activity, a form of enzyme reporter, as detected with absorbance signals by Colorimetric technology.Data from the assay component NVS_ENZ_oCOX1 was analyzed into 1 assay endpoint. This assay endpoint, NVS_ENZ_oCOX1, was analyzed in the positive analysis fitting direction relative to DMSO as the negative control and baseline of activity. Using a type of enzyme reporter, loss-of-signal activity can be used to understand changes in the enzymatic activity as they relate to the gene PTGS1. Furthermore, this assay endpoint can be referred to as a primary readout, because this assay has produced multiple assay endpoints where this one serves a enzymatic activity function. To generalize the intended target to other relatable targets, this assay endpoint is annotated to the oxidoreductase intended target family, where the subfamily is cyclooxygenase.
Sequence of sheep Cyclooxygenase-1 (Cox1), PTGS1 (gene 443551) (P05979 whole entry, looked up): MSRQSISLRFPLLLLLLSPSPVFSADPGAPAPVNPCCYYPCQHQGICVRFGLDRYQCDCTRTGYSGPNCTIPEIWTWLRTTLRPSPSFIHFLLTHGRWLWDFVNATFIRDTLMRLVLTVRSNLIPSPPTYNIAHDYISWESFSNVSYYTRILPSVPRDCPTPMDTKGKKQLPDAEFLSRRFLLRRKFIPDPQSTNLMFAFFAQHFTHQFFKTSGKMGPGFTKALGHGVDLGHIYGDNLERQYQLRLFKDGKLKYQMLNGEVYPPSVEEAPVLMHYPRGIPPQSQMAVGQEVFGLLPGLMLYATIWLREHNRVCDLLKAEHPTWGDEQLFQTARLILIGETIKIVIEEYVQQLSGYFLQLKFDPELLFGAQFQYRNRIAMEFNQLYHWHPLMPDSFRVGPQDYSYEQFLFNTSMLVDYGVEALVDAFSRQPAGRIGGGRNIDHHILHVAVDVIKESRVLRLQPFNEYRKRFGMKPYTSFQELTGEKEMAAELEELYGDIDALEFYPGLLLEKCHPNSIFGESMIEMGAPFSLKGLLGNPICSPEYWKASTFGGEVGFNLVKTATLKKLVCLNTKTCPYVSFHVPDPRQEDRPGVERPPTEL
Binding assays used specific radioligands (tritiated, iodinated) with non-radioactive competitive displacement ligands in agonist or antagonist protocols (as indicated) and various reference compounds and inhibitors to titrate specific binding to receptors and transporters. Most enzyme assays (CYPs, kinases, phosphatases, proteases, HDACs) used recombinant protein and specific substrates (fluorescence mostly, some colorimetric and radioactive) and inhibitors, followed by a biochemical separation of substrate and product. All assays for the biochemical HTS were initially run in duplicate at a single concentration (10 uM for CYP450 assays and 25 uM for all others). […] Each assay was run with positive and negative controls, and concurrent controls on every plate. The follow-up (secondary) screen tested active chemical-pairs in concentration series, as well as a few additional assays not tested in the primary screen, some selected negative inactives, and several cases re-run in the concentration series for confirmatory purposes.
As to `Clc1ccc(C2(Cn3cncn3)CC(Br)CO2)c(Cl)c1` (stereo not given), the outcome was inactive. On to `ClC(Cl)=C(Cl)C(Cl)=C(Cl)Cl`, for which the call was inactive.

As to `CCCCCCCCCl`, the AC50 was 0.0723 µM (active). On to `CC(C)(C)c1cc(O)ccc1O`, for which the AC50 was 11 µM (active).

Take `COc1cc(OC)nc(NC(=O)NS(=O)(=O)c2ncccc2C(=O)N(C)C)n1`: the half-maximal activity concentration (AC50) was 7.06 µM (active). For the compound `ClCCBr`, the outcome was inactive. On the same count and under the same terms, for `CC(=O)C(Cl)C(=O)N(C)C` (stereo not given) the value was “inactive”. With `CCOC(=O)Nc1cccc(OC(=O)Nc2ccccc2)c1`, the AC50 was 8.56 µM (active). Take `OCc1ccco1`: the AC50 was 6.01 µM (active). Regarding `CCN1CCC2(CC1)COc1cc3c(cc12)N(C(=O)c1ccc(-c2ccc(-c4nnc(C)o4)cc2C)cc1)CC3`, the AC50 is 4.68 µM (active).

As to `Nc1ccc(-c2ccc(N)c(Cl)c2)cc1Cl`, the concentration at half-maximal activity (AC50) was 1.64 µM (active).

On to `CC(C)(OO)c1ccccc1`, for which the AC50 is 2.76 µM (active). The same measure, in the same setting: for `Cl/C=C\C[N+]12CN3CN(CN(C3)C1)C2` the value was 5.46 µM (active); for `CCOC(=O)/C=C(C)/C=C/C[C@@H](C)CCCC(C)C`, 31.3 µM (active). For `CC12CC1(C)C(=O)N(c1cc(Cl)cc(Cl)c1)C2=O` (stereo not given), the result was inactive. Regarding `O=[N+]([O-])c1ccc2c3c(cccc13)CC2`, the AC50 was 18.9 µM (active).

`Oc1ccc(-c2ccccc2)cc1`: the call was inactive. On to `COC(=O)Cc1ccccc1`, for which the call was inactive.

Regarding `Nc1cccc2ccccc12`, the AC50 is 13.6 µM (active). Take `O=C(O)C(F)(F)C(F)(F)C(F)(F)C(F)(F)C(F)(F)C(F)(F)C(F)(F)C(F)(F)C(F)(F)C(F)(F)F`: the compound was classed as inactive.

The term AC50 denotes the midpoint of the concentration-response curve, whichever way the signal moves.

For the origin of these results see PubChem BioAssay (EPA / NIEHS).
